Assay [1] can be described thus: ATG_DR4_LXR_CIS: Attagene CIS-FACTORIAL HepG2 Assay for human Liver X Receptor (LXR), DR4 submotif (AID 2282929). The following applies: HepG2 Attagene DR4 cis-reporter, mRNA transcription; actives raise or lower the signal. In short, it runs like this: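 HepG2 cells were transiently transfected with multiple cis-regulated reporter units and dosed for 24 hours. The DR4 reporter mRNA was quantified by RT-PCR, 6-FAM labelling and capillary electrophoresis. Bidirectional fits used DMSO as baseline.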

In assay [2] the target is Aryl hydrocarbon receptor (Homo sapiens) (UniProt P35869). The assay is described as follows: ATG_Ahr_CIS: Attagene CIS-FACTORIAL HepG2 Assay for human Aryl Hydrocarbon Receptor (Ahr) (AID 2282930). The following applies: HepG2 AhR cis-factorial reporter transcription; actives raise or lower the signal. In short, it runs like this:
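Transient MRTU transfection of HepG2 → 24 h compound exposure → total RNA, oligo(dT) RT → PCR, 6-FAM extension, HpaI cut → CE fluorescence. DMSO = baseline; bidirectional curve fit.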

Assay [3] is described as follows: ATG_AP_1_CIS: Attagene CIS-FACTORIAL HepG2 Assay for human Activator Protein 1 (AP-1) (AID 2282931). The conditions noted are these: HepG2 Attagene cis-factorial AP-1 reporter mRNA; actives raise or lower the signal. In short, it runs like this:
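HepG2 cells transiently transfected with cis-element-driven reporter transcription units, dosed for 24 hours. Reporter mRNA measured by RT-PCR, 6-FAM labelling, HpaI digestion and capillary electrophoresis. Bidirectional fitting against DMSO baseline.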

Assay [4] is described as follows: ATG_AP_2_CIS: Attagene CIS-FACTORIAL HepG2 Assay for human Activator Protein 2 (AP-2) (AID 2282932). The following applies: HepG2 AP-2 cis-reporter, Attagene transcription factor profiling; actives raise or lower the signal. In short, it runs like this:
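Endogenous transcription factor activity is reported through transfected multiplex reporter constructs in HepG2, after 24 h of compound exposure. Transcripts were quantified by RT-PCR and capillary electrophoresis of fluorescent fragments. Bidirectional fit against DMSO.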

A short description of assay [5]: ATG_BRE_CIS: Attagene CIS-FACTORIAL HepG2 Assay for human Bone Morphogenetic Protein (BMP) Response Element (BRE) (AID 2282933). The following applies: HepG2 BMP response element reporter, Attagene transcription factor profiling; actives raise or lower the signal. In short, it runs like this: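 A HepG2 multiplex reporter system measured inducible reporter mRNA 24 h post-dosing. Detection: RT-PCR, 6-FAM primer extension, HpaI digestion, capillary electrophoresis. Activity fitted bidirectionally relative to DMSO.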

Assay [6] deals with Retinoic acid receptor alpha (Homo sapiens) (UniProt P10276). The assay is described as follows: ATG_DR5_RAR_CIS: Attagene CIS-FACTORIAL HepG2 Assay for human Retinoic Acid Receptor Alpha (RARE), DR5 submotif (AID 2282934). The following applies: HepG2 Attagene cis-factorial RARE DR5 reporter, mRNA; actives raise or lower the signal. In short, it runs like this:
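Transient MRTU transfection of HepG2; 24 h compound treatment; TriZol RNA, oligo(dT) RT, PCR, FAM labelling, capillary electrophoresis. Bidirectional fit vs DMSO. Endogenous TF activity at DR5 RARE.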

Assay [7] deals with Transcription factor E2F1 (Homo sapiens) (UniProt Q01094). The assay is described as follows: ATG_E2F_CIS: Attagene CIS-FACTORIAL HepG2 Assay for human E2F Transcription Factor 1 (AID 2282935). The following applies: HepG2 Attagene cis-reporter, E2F reporter RNA transcripts; actives raise or lower the signal. In short, it runs like this:
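Gain or loss of reporter transcript, fitted against DMSO, reflects E2F1-driven transcription. Transiently transfected HepG2 dosed 24 h before RNA isolation. Quantified by fluorescent RT-PCR products separated by capillary electrophoresis.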

A short description of assay [8]: ATG_E_Box_CIS: Attagene CIS-FACTORIAL HepG2 Assay for human Enhancer Box (E-box) (AID 2282936). The conditions noted are these: HepG2 E-box cis-reporter transcription, actives raise or lower the signal. In short, it runs like this: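 E-box-driven reporter transcripts measured in transiently transfected HepG2 after 24 h exposure: RNA reverse-transcribed, PCR-amplified, fluorescently labelled, digested and resolved by capillary electrophoresis. Gain or loss relative to DMSO.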

A short description of assay [9]: ATG_M_61_CIS: Attagene CIS-FACTORIAL HepG2 Assay for M61 Transcription Factor (Internal Marker) (AID 2282937). The following applies: HepG2 Attagene CIS-FACTORIAL M61 internal marker reporter; actives raise or lower the signal. In short, it runs like this:
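HepG2 cells transiently transfected with multiplexed cis-promoter reporter units reporting endogenous transcription factor activity, measured 24 h after dosing. Reporter mRNA quantified by RT-PCR and capillary electrophoresis; bidirectional fit against DMSO baseline.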

Assay [10] can be described thus: ATG_EGR_CIS: Attagene CIS-FACTORIAL HepG2 Assay for human Early Growth Response 1 (EGR1) (AID 2282938). The conditions noted are these: HepG2 Attagene CIS-FACTORIAL EGR reporter mRNA; actives raise or lower the signal. In short, it runs like this:
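HepG2 cells transiently transfected with cis-element-driven multiplexed reporter units, dosed for 24 h. EGR1-element reporter mRNA quantified by RT-PCR, 6-FAM labelling, HpaI digestion and capillary electrophoresis; bidirectional fit versus DMSO.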

A short description of assay [11]: ATG_M_19_CIS: Attagene CIS-FACTORIAL HepG2 Assay for M19 Transcription Factor (Internal Marker) (AID 2282939). The conditions noted are these: HepG2 Attagene CIS-FACTORIAL M19 internal marker reporter; actives raise or lower the signal. In short, it runs like this:
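Chemical-treated HepG2 (24 h) with MRTU constructs; reporter transcripts detected by fluorescent RT-PCR fragment analysis on capillary electrophoresis. Internal background marker, DMSO as baseline.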

Assay [12] in a line: ATG_ERE_CIS: Attagene CIS-FACTORIAL HepG2 Assay for Estrogen Response Element (ERE) (AID 2282940). The conditions noted are these: HepG2 ERE cis-reporter, Attagene RNA transcript; actives raise or lower the signal. In short, it runs like this: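 Human liver cells (HepG2) bearing transiently transfected, promoter-regulated reporter units were exposed 24 h. Reporter mRNA induction was detected by capillary electrophoresis of labelled RT-PCR products and fitted bidirectionally to DMSO.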

A short description of assay [13]: ATG_Ets_CIS: Attagene CIS-FACTORIAL HepG2 Assay for human Erythroblast Transformation Specific (ETS) (AID 2282941). The following applies: HepG2 ETS cis-reporter transcription, actives raise or lower the signal. In short, it runs like this:
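RT-PCR/capillary electrophoresis fluorescence read-out of reporter mRNA; HepG2 transient multi-reporter transfection; 24 h compound exposure; gain or loss of signal fitted bidirectionally relative to DMSO.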

A short description of assay [14]: ATG_FoxO_CIS: Attagene CIS-FACTORIAL HepG2 Assay for human Forkhead box O (FoxO) (AID 2282943). The conditions noted are these: HepG2 Attagene cis-reporter, FoxO element, mRNA; actives raise or lower the signal. In short, it runs like this: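 HepG2, transient MRTU transfection (cis element, endogenous TFs). Dose 24 h. TriZol RNA → oligo(dT) RT → PCR → 6-FAM primer extension → HpaI cut → CE. Gain/loss vs DMSO.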

Assay [15] in a line: ATG_GATA_CIS: Attagene CIS-FACTORIAL HepG2 Assay for human GATA Binding Protein (AID 2282944). The conditions noted are these: HepG2 GATA cis-element reporter, Attagene multiplex mRNA; actives raise or lower the signal. In short, it runs like this:
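Transfected cis-reporter HepG2 cells were treated with chemicals for 24 hours. Total RNA was then converted to cDNA, amplified with reporter-specific primers and analysed by fluorescent capillary electrophoresis, using DMSO-treated wells as baseline.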

A short description of assay [16]: ATG_GLI_CIS: Attagene CIS-FACTORIAL HepG2 Assay for human Zinc Finger Protein GLI1 (AID 2282945). The conditions noted are these: HepG2, Attagene cis-factorial reporter mRNA, GLI element; actives raise or lower the signal. In short, it runs like this:
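Bidirectional curve fits relative to DMSO, using reporter mRNA levels from RT-PCR plus capillary electrophoresis. Cells were HepG2 transiently carrying cis-regulated reporter constructs, harvested 24 h after dosing.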

In assay [17] the target is Bile acid receptor (Homo sapiens) (UniProt Q96RI1). The assay is described as follows: ATG_IR1_CIS: Attagene CIS-FACTORIAL HepG2 Assay for human Nuclear Receptor Subfamily 1 Group H Member 4 (NR1H4), IR1 submotif (AID 2282946). The following applies: IR1 reporter transcription, actives raise or lower the signal. In short, it runs like this: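 HepG2 cells transiently transfected with multiplexed cis-element reporter units read endogenous transcription factor activity. After 24 h compound exposure, reporter mRNA was quantified by RT-PCR, fluorescent labelling, HpaI digestion and capillary electrophoresis; bidirectional fitting versus DMSO baseline.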
Sequence of Bile acid receptor (Homo sapiens) (Q96RI1 whole entry, looked up): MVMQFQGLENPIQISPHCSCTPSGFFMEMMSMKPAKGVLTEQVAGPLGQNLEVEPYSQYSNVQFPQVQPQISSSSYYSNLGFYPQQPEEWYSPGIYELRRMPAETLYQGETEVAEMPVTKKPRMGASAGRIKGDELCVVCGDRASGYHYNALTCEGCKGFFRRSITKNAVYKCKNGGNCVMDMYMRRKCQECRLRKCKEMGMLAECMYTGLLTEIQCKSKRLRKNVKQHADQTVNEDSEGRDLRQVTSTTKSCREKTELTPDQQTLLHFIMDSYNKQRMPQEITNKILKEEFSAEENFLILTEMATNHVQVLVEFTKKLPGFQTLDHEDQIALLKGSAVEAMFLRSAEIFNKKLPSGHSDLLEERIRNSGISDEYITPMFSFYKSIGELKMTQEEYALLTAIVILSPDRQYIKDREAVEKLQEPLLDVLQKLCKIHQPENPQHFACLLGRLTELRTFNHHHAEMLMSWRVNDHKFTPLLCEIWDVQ

Assay [18] is described as follows: ATG_GRE_CIS: Attagene CIS-FACTORIAL HepG2 Assay for human Glucocorticoid Response Elements (GRE) (AID 2282947). The following applies: HepG2 GRE cis-reporter, Attagene multiplex mRNA; actives raise or lower the signal. In short, it runs like this:
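Reporter transcripts read by RT-PCR with capillary electrophoresis fluorescence after a 24 h chemical exposure of HepG2 cells transiently transfected with multiple cis-element reporter units. Gain or loss fitted against DMSO.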

Assay [19] can be described thus: ATG_ISRE_CIS: Attagene CIS-FACTORIAL HepG2 Assay for human Interferon Regulatory Factor 1 (IRF1) binding to an Interferon-Stimulated Response Element (ISRE) (AID 2282948). The conditions noted are these: HepG2 ISRE cis-reporter (Attagene), mRNA transcription readout; actives raise or lower the signal. In short, it runs like this:
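Read-out: fluorescent RT-PCR products resolved by capillary electrophoresis, reporting endogenous transcription factor activity via ISRE-driven reporter mRNA in transfected HepG2 cells dosed for 24 h; gain or loss fitted relative to DMSO.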

Assay [20] has as its target Hepatocyte nuclear factor 3-beta (Homo sapiens) (UniProt Q9Y261). The assay is described as follows: ATG_FoxA2_CIS: Attagene CIS-FACTORIAL HepG2 Assay for human Forkhead box A2 (FOXA2) (AID 2282942). The conditions noted are these: HepG2 cis-reporter transcription factor activity, 24 h; actives raise or lower the signal. In short, it runs like this: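 HepG2 transiently transfected with a multiplexed cis-promoter reporter library read endogenous FOXA2 activity. After 24 h compound exposure, reporter mRNA was quantified by RT-PCR, HpaI digestion and capillary electrophoresis. Bidirectional fit against DMSO.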

These results are taken from PubChem BioAssay (EPA / NIEHS).

For orientation: AC50 means the concentration at which the activity in the assay is half-maximal.

Structures are written as SMILES. The source made the active and inactive calls. The calls were made as follows: active = hit-call score of the fitted dose curve at least 0.9, where 1 is the maximum; inactive = score below 0.9.

Sequence of Retinoic acid receptor alpha (Homo sapiens) (P10276 whole entry, looked up): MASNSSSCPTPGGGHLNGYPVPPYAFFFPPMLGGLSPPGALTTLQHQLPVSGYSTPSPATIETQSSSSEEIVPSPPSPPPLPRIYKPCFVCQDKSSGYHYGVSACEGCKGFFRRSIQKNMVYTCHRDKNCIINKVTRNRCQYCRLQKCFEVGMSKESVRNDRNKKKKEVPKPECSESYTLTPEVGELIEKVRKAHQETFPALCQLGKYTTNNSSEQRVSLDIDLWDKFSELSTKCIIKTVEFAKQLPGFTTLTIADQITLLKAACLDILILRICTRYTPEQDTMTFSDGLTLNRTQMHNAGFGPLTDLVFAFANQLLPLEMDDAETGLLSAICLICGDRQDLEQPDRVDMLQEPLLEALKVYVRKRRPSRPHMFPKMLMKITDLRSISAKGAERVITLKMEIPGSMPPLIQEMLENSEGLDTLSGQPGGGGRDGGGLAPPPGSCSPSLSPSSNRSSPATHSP
Sequence of Transcription factor E2F1 (Homo sapiens) (Q01094 whole entry, looked up): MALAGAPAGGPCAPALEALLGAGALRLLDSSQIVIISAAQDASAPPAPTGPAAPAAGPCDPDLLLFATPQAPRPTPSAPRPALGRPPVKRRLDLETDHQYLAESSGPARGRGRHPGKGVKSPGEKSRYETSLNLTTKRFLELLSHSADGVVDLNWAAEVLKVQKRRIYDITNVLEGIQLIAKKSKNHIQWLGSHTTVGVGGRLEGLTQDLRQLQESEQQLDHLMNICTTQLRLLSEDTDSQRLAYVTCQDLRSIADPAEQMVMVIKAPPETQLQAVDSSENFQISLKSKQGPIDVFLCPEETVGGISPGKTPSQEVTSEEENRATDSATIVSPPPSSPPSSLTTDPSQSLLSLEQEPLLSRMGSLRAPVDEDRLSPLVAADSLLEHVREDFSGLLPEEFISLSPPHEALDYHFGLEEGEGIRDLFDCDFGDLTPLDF
Sequence of Aryl hydrocarbon receptor (Homo sapiens) (P35869 whole entry, looked up): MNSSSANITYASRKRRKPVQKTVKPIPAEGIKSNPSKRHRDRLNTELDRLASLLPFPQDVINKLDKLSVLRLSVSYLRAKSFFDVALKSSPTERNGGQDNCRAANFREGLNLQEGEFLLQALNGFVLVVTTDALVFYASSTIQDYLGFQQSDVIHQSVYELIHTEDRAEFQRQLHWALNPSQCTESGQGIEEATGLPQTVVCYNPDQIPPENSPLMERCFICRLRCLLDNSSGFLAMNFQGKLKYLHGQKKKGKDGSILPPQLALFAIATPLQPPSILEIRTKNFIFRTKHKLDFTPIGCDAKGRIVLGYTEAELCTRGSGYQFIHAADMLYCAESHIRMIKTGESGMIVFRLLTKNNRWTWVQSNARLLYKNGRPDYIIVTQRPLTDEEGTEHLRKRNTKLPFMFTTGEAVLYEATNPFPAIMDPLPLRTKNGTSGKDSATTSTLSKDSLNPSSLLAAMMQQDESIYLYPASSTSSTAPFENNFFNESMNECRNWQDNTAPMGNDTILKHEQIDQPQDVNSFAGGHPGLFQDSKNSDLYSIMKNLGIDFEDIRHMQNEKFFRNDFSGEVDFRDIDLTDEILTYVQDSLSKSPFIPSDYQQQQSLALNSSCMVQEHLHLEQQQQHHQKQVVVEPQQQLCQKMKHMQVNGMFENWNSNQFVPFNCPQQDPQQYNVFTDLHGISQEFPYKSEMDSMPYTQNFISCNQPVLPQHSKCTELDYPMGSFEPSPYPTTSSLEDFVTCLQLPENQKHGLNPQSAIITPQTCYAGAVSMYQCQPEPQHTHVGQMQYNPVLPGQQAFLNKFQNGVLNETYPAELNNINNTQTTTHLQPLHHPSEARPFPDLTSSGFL
Sequence of Hepatocyte nuclear factor 3-beta (Homo sapiens) (Q9Y261 whole entry, looked up): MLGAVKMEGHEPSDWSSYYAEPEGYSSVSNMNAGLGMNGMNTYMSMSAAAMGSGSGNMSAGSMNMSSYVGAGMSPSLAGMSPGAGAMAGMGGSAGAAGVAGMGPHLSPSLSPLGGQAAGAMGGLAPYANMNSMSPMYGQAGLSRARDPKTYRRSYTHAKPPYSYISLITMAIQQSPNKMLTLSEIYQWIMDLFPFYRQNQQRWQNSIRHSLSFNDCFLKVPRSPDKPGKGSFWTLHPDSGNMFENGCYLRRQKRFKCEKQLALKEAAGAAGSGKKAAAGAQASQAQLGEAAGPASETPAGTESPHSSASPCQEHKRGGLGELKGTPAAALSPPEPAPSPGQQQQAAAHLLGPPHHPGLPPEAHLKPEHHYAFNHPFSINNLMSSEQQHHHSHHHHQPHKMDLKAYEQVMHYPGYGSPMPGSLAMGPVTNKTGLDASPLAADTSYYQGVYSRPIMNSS

In the case of `CNC(=O)CSP(=O)(OC)OC`, the result in assay [1], in assay [2], in assay [3], in assay [4], in assay [5] and in assay [6] was inactive. The call in [7], in assay [8], in assay [9], in [10], in assay [11] and in assay [12] was inactive. For the same molecule, the molecule was classed as inactive in assay [13], in [14], in assay [15], in assay [16], in assay [17] and in [18]. The result in assay [19] was inactive.
For `C=C(C)C(=O)OCCCCOC(=O)C(=C)C`, the molecule was classed as inactive in assay [1], in assay [2], in assay [3], in assay [4], in assay [5] and in assay [6]. Besides, the molecule was called inactive in assay [7], in [8], in assay [9], in assay [10], in assay [11] and in assay [12]. The result in assay [13], in assay [20], in [14], in assay [15], in [16] and in assay [18] was inactive. Also, the outcome in assay [19] was inactive.
In the case of `Nc1ccc(Br)cc1`, the call in assay [1], in assay [3], in assay [4], in assay [5], in assay [6] and in assay [7] was inactive. Further, the result in [8], in assay [9], in assay [10], in assay [11], in assay [12] and in assay [13] was inactive. The molecule was classed as inactive in assay [20], in assay [14], in assay [15], in assay [16], in [17] and in assay [18]. Further, in [19], the result was inactive. Further, the AC50 in assay [2] is 25.4 µM (active).
